Data reported in ChEMBL document CHEMBL4513216, “Probing the Open Global Health Chemical Diversity Library for Multistage-Active Starting Points for Next-Generation Antimalarials” (ACS Infect Dis, 2020).
Among all 65,000 compounds or so, about 2,100 (3.2%) showed an effect of 50% or more. The median lay at about -52%. The list comes from a sample in which strong results are over-represented; it also holds similar structures and randomly drawn compounds.

test system: Plasmodium falciparum; assay: Screen against P. falciparum Asexual Blood Stage (ABS), at 5uM; format: functional, Dd2; conditions: tested at 5 uM

| Compound | INHIBITION |
| --- | --- |
| CO[C@H]1CN(C(C)C)C[C@@H]1NC(=O)c1cc(COc2ccccc2)[nH]n1 | 57.2% |
| Cc1cc(NCc2ccc(N3CCNC(=O)C3)cc2)nc(C)n1 | -39.6% |
| Cc1nnc(N2CC[C@H](OCC3CC3)[C@@H](Cc3ccccc3)C2)s1 | -3.27% |
| Cc1nc2ccccc2nc1CN1CCCC1c1c(C)nn(C)c1C (configuration not stated) | 58.1% |
| Cc1cc(CN(C)C(=O)C(c2ccccc2F)N(C)C)ccn1 (configuration not stated) | -25.2% |
| CN(C)CCN1CCCC12CCCN(Cc1ccoc1)C2 (configuration not stated) | 68.1% |
| Cn1ccnc1C(NCc1csc(Br)c1)c1ccccc1 (configuration not stated) | 28.4% |
| Cc1ccc(C(=O)NCc2ccnc(N3CCN(C)CC3)c2)cn1 | -38.9% |
| Cc1noc(C)c1CN1C[C@@H]2CCCO[C@@H]2[C@H](Nc2ccccn2)C1 | -37.5% |
| Cc1n[nH]c(C)c1C1COCCN1c1ncnc2sccc12 (configuration not stated) | -34.7% |
| COc1ccc(-c2ccnc(C3CCNCC3)c2)cc1 | 30.9% |
| CC(CNC(=O)c1ccc(Cl)cc1F)N1CCN(C)CC1 (configuration not stated) | 64.1% |
| CCOCc1nc2c(c(N(C)Cc3nonc3C)n1)CCNCC2 | 47.4% |
| CCCc1nc(C[S+]([O-])Cc2cn3cccc(C)c3n2)no1 (configuration not stated) | -22% |
| Cc1n[nH]cc1CNCC1(c2cccc(F)c2)CCOCC1 | 26.9% |
| NC(=O)C1(Cc2ccccc2-c2cncnc2)CCCNC1 (configuration not stated) | -114% |
| Cn1cc(C2CCCN2Cc2csc(Cc3ccccc3)n2)cn1 (configuration not stated) | 13.8% |
| CSCC(=O)NC1CCN(C(C)c2ccccc2)CC1 (configuration not stated) | -27.6% |
| COc1ccccc1NC(=O)CC(C)NCc1scnc1C (configuration not stated) | -27.4% |
| Cc1nc(C)c(C(=O)N2Cc3ccccc3OCC2CN(C)C)o1 (configuration not stated) | -21.9% |
| CCn1cnnc1CNC(=O)c1cc(Cl)ccc1F | -20.1% |
| O=C(C1CCOCC1)N1CCC(OCc2cccnc2)CC1 | -110% |
| O=C(CCSC1CCc2ccccc2NC1=O)NCCCO (configuration not stated) | -7.35% |
| COC[C@H]1CCCN1c1nccc(-c2cnn(-c3ccccc3C)c2)n1 | -32.9% |
| Cc1cccc(=O)n1CCC(=O)N1CC[C@](C)(O)[C@H](C)C1 | -97.5% |
| O=C(C1CC1)N1CCC2(CC1)COCCN2Cc1ccc(F)cc1 | -40.7% |

| Compound | INHIBITION |
| --- | --- |
| COc1ccc(-n2ccc(CNCc3ccc(OC)c(O)c3)n2)cc1 | -17.9% |
| O=S(=O)(N1CCCC1)N1C[C@@H](c2cccc(F)c2)[C@@H]2NCCCCC[C@H]21 | 25.3% |
| NC(=O)CCNCc1c(Cl)cccc1N1CCCC1 | 66.4% |
| CCOc1nc2cnccc2n(CC(=O)NCc2ccc(C)cc2)c1=O | -10.3% |
| COc1cc(CNCC(O)c2ccccc2)cc2c1OCO2 (configuration not stated) | 61.1% |
| CCc1cccc(N2CCC(NC(=O)C3CCC3)CC2)c1 | -52.2% |
| CCCc1noc(CN2CCOCC2C)n1 (configuration not stated) | -47.4% |
| CCCc1nc(C(C)(C)NC(=O)C2CC(=O)N(CC)C2)no1 (configuration not stated) | -33.1% |
| O=C(c1ccccn1)N1CCC2(CC1)COC(COCC1CCCC1)C2 (configuration not stated) | -14.7% |
| O=C(c1cccc(-n2cccn2)c1)N1CCCOC(Cn2cccn2)C1 (configuration not stated) | -33.9% |
| CCCc1cc(CNC2CCN(c3cc(C)nc(N)n3)CC2)on1 | -44.2% |
| CN(C)CCN1CCC(CNCc2c[nH]nc2C(C)(C)C)CC1 | -15.5% |
| CN1CCCC1CCn1ccnc1-c1ccc2ccccc2n1 (configuration not stated) | 56.5% |
| CC(C)c1nc(N2CCC(N3CCCCCC3)CC2)c2cnn(C)c2n1 | 51.9% |
| CC(Nc1ccc(C#N)cc1F)c1cccc(S(N)(=O)=O)c1 (configuration not stated) | -49.5% |
| COc1cc(Oc2ccc(C(F)(F)F)cn2)ccc1CN1CCCC1 | 30.2% |
| Cc1csc(N2CCCN(C3Cc4ccccc4C3)CC2)n1 | -1.32% |
| CNS(=O)(=O)c1ccc(CNC(=O)Nc2cn[nH]c2)cc1 | -94.2% |
| O=C(COc1ccc2c(c1)CCC2)NS(=O)(=O)c1cncc(Br)c1 | -108% |
| CCOCCOC(C)C(=O)NCc1cn2cc(Cl)ccc2n1 (configuration not stated) | -73.4% |
| CN(C)C[C@@H]1CCC[C@@H]2CN(c3ncccn3)C[C@@H]21 | 44.8% |
| COc1ccc(CN2C[C@@H]3OCCN(CCN(C)C)[C@@H]3C2)cc1 | 66.9% |
| O=C(NC1CCCC1)c1nc(COc2ccc3c(c2)OCO3)no1 | -118% |
| COCCOc1ccc(C(=O)N[C@@H]2CNCCC[C@H]2O)cc1 | -9.34% |
| O=C1CC(c2ccc(C(=O)O)cc2)c2c(sc3c2CCCC3)N1 (configuration not stated) | -3.15% |
| Cc1nc(CN2CCCC(CCc3ccc(F)cc3F)C2)c[nH]1 (configuration not stated) | 57.6% |
